Sampled rows, rich in hits. Any-hit rate of the full collection: about 4.8%.
DAX1 inh-1 – inhibits human nuclear receptor DAX1. HEK293 Gal4-DAX1 luciferase reporter, luminescence. inhibition, % at 6.75 µM. 340,000 compounds, 0.99% hits;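 active means inhibition above the mean over all tested compounds plus 3 SD, cut at about 4.2% in these data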;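 further: inhibition shows as a rise in luminescence from relieved DAX1 repression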
Target sequence (P51843 207-470 limits assumed): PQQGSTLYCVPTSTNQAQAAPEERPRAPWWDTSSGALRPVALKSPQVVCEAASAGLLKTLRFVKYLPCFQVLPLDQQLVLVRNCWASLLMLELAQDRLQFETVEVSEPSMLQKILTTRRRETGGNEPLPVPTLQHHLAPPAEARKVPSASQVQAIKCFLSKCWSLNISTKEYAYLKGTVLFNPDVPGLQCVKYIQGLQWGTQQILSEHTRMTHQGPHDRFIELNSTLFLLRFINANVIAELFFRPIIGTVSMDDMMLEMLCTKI
hgDAF12 agonist – hgDAF-12 agonism, primary luciferase screen | activation, % at 6.8 µM | HEK293 GAL4-hgDAF12 UAS-luciferase reporter, agonist luminescence; normalized to butyrate control | 370,000 compounds, 1.8% hits | AID 687014;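 active means activation above a cutoff set at the mean of all screened compounds plus 3 SD, cut at about 10% in these data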
ssDAF-12 act – activates DAF-12 receptor from parasite S. stercoralis; HEK293 ssDAF-12/GRIP1 lit1-tk-luc reporter, luminescence; % of 3 µM dafachronic acid response; activation, % at 6.8 µM; AID 652126; 370,000 compounds, 1% hits;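 active means activation above the mean over all tested compounds plus 3 SD, cut at about 0.9% in these data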
SMARCA2 act – SMARCA2 function activation, primary screen; activation, % at 9.1 µM; MG213 cells, MMTV-luciferase reporter, dexamethasone, overnight; 370,000 compounds, 1% hits; in the data active means activation above about 7.8%
DAX1 inh-2 – inhibitors of DAX1 repression of SF-1 activated StAR promoter | inhibition, % at 6.8 µM | 370,000 compounds, 1.1% hits | HEK293T StAR-luciferase reporter, SF-1/DAX-1 repression relief;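 active means inhibition above the mean over all tested compounds plus 3 SD, cut at about 3.6% in these data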;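 further: higher inhibition means more luminescence from relief of DAX-1 repression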
hcDAF12 agonist – activates DAF-12 receptor from parasite H. contortus; activation, % at 6.8 µM; HEK293 hcDAF-12 lit1-tk-luc reporter, luminescence; 0% DMSO, 100% Δ7-dafachronic acid; 370,000 compounds, 1.4% hits; AID 652067;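 active means activation above the mean of all tested compounds plus 3 SD, cut at about 5.5% in these data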
SMARCA2 conf – SMARCA2 activation, confirmation screen; shares compounds with SMARCA2 act; MG213 cells, MMTV-luciferase with dexamethasone, luminescence, overnight; MG213 cells expressing E1A, Rb sequestered; DMSO wells 0%, reference activator 100%; activation, % at 9.1 µM; 3,500 compounds, 30% hits;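 active means activation above its plate's cutoff, the mean activation of tested wells plus 3 SD, cut at about 7.9% in these data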
GAL4-VP16 Luc – GAL4-VP16 reporter activation counter-screen; 3,500 compounds, 41% hits; HEK293 GAL4-VP16 pG5luc reporter, luciferase luminescence; scaled: DMSO wells 0%, SAHA wells 100%; AID 686939; shares compounds with SMARCA2 act; activation, % at 9.1 µM;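 active means activation above the solvent-only control well mean plus 3 SD, averaged across control plates, cut at about 5.2% in these data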
Numbers stand for hits.

`COC(=O)[C@]12C[C@H](CC(=O)NCc3cccs3)C(=O)N(Cc3ccco3)C1=C[C@H](C(C)(C)C)O[C@@H]2C` gave hgDAF12 agonist inactive, ssDAF-12 act inactive, SMARCA2 act inactive, DAX1 inh-2 inactive and hcDAF12 agonist inactive.
`COc1cc2ccccc2cc1C(=O)NC1CCC(C)CC1` (centres undefined) gave DAX1 inh-1 inactive, hgDAF12 agonist inactive, ssDAF-12 act inactive, SMARCA2 act 12, DAX1 inh-2 inactive, hcDAF12 agonist inactive, SMARCA2 conf inactive and GAL4-VP16 Luc 7.6.
For CCOC(=O)c1sc(=NC(=O)c2ccc(C)c(C)c2)n(C)c1C the results were DAX1 inh-1 inactive, hgDAF12 agonist inactive, ssDAF-12 act inactive, SMARCA2 act inactive, DAX1 inh-2 inactive and hcDAF12 agonist inactive.
Screening C/C(=N\NC(=S)Nc1ccccc1)C1Cc2ccccc2C(=O)O1 (centres undefined) returned hgDAF12 agonist inactive, ssDAF-12 act inactive, SMARCA2 act 8.3, DAX1 inh-2 inactive, hcDAF12 agonist inactive, SMARCA2 conf inactive and GAL4-VP16 Luc inactive.
Screening NC(=O)c1sc2nc(-c3cccnc3)ccc2c1N returned hgDAF12 agonist inactive, ssDAF-12 act inactive, SMARCA2 act inactive, DAX1 inh-2 inactive and hcDAF12 agonist inactive.
Screening O=C(CCl)NCCCCCCCCCNC(=O)CCl returned DAX1 inh-1 inactive, hgDAF12 agonist inactive, ssDAF-12 act inactive, SMARCA2 act 8.8, DAX1 inh-2 inactive, hcDAF12 agonist inactive, SMARCA2 conf inactive and GAL4-VP16 Luc inactive.
`Cc1ccccc1CN(c1ccc(C(=O)N2CCN(C)CC2)cc1)S(C)(=O)=O` gave hgDAF12 agonist inactive, ssDAF-12 act inactive, SMARCA2 act inactive, DAX1 inh-2 inactive and hcDAF12 agonist inactive.
`CCOC(=O)[C@]12CCCCC/C=C\1N(Cc1ccc(OC)cc1)C(=O)[C@H]2CC(=O)N1CCSCC1` gave hgDAF12 agonist inactive, ssDAF-12 act inactive, SMARCA2 act inactive, DAX1 inh-2 inactive and hcDAF12 agonist inactive.
For COc1ccc(C(=O)Cc2nnc(C)s2)cc1 the results were DAX1 inh-1 4.8, hgDAF12 agonist inactive, ssDAF-12 act inactive, SMARCA2 act 9.1, DAX1 inh-2 inactive, hcDAF12 agonist inactive, SMARCA2 conf inactive and GAL4-VP16 Luc 11.6.
O=C(NC1CCCc2c1cnn2-c1ccc(F)cc1F)c1csnn1 (centres undefined) was read as DAX1 inh-1 inactive, hgDAF12 agonist inactive, ssDAF-12 act inactive, SMARCA2 act inactive, DAX1 inh-2 inactive and hcDAF12 agonist inactive.
O=c1c(C(c2ccc(F)cc2)c2c(O)nc3n(c2=O)CCS3)c(O)nc2n1CCS2 was read as DAX1 inh-1 inactive, hgDAF12 agonist inactive, ssDAF-12 act inactive, SMARCA2 act 9.3, DAX1 inh-2 inactive, hcDAF12 agonist inactive, SMARCA2 conf inactive and GAL4-VP16 Luc inactive.
Clc1cccc(Cc2c(-c3ccccc3)nc3ccc(Br)cn23)c1 was read as hgDAF12 agonist inactive, ssDAF-12 act inactive, SMARCA2 act inactive, DAX1 inh-2 inactive and hcDAF12 agonist inactive.
COC(=O)C[C@@H]1CC[C@H]2[C@@H](COc3ccc(NC(=O)c4ccc(Cl)cc4)cc3C(=O)N2C)O1 was read as hgDAF12 agonist inactive, ssDAF-12 act inactive, SMARCA2 act inactive, DAX1 inh-2 inactive and hcDAF12 agonist inactive.
Screening N#Cc1cc(Oc2cccc3cccnc23)c(-n2nnc3ccccc32)cc1C#N returned DAX1 inh-1 inactive, hgDAF12 agonist inactive, ssDAF-12 act inactive, SMARCA2 act 14, DAX1 inh-2 inactive, hcDAF12 agonist inactive, SMARCA2 conf inactive and GAL4-VP16 Luc inactive.
Cc1ccc(SCC(=O)Nc2ccc(N3CCN(C)CC3)c(F)c2)cc1 was read as DAX1 inh-1 inactive, hgDAF12 agonist inactive, ssDAF-12 act inactive, SMARCA2 act 10.6, DAX1 inh-2 inactive, hcDAF12 agonist inactive, SMARCA2 conf inactive and GAL4-VP16 Luc inactive.
Screening Cn1c(CCC(=O)O)nc2cc(S(=O)(=O)N3CCCCC3)ccc21 returned DAX1 inh-1 inactive, hgDAF12 agonist inactive, ssDAF-12 act inactive, SMARCA2 act 11, DAX1 inh-2 inactive, hcDAF12 agonist inactive, SMARCA2 conf inactive and GAL4-VP16 Luc inactive.
COc1ccccc1Cc1c(-c2ccccc2)nc2ccc(Cl)cn12 was read as hgDAF12 agonist inactive, ssDAF-12 act 1.5, SMARCA2 act 10.9, DAX1 inh-2 inactive, hcDAF12 agonist inactive, SMARCA2 conf inactive and GAL4-VP16 Luc inactive.
CCOC(=O)CCSc1nnc(-c2cccnc2)n1-c1ccccc1OC was read as DAX1 inh-1 inactive, hgDAF12 agonist inactive, ssDAF-12 act inactive, SMARCA2 act inactive, DAX1 inh-2 inactive and hcDAF12 agonist inactive.
Cc1nc2sc(C(=O)c3ccccc3)c(N)c2c(C)c1C was read as DAX1 inh-1 inactive, hgDAF12 agonist inactive, ssDAF-12 act inactive, SMARCA2 act inactive, DAX1 inh-2 inactive and hcDAF12 agonist inactive.
For CCN(CC)C(=O)C1=C(C)N(Cc2ccc(F)cc2)C(=O)C(CC(=O)NCc2ccco2)C1 (centres undefined) the results were DAX1 inh-1 inactive, hgDAF12 agonist inactive, ssDAF-12 act inactive, SMARCA2 act 8.4, DAX1 inh-2 inactive, hcDAF12 agonist inactive, SMARCA2 conf inactive and GAL4-VP16 Luc inactive.
COC(=O)c1c(NC(=O)Cc2ccccc2)sc2c1CC(C)(C)NC2(C)C was read as DAX1 inh-1 inactive, hgDAF12 agonist inactive, ssDAF-12 act inactive, SMARCA2 act 12, DAX1 inh-2 inactive, hcDAF12 agonist inactive, SMARCA2 conf inactive and GAL4-VP16 Luc inactive.
Screening COc1ccc(CN2C[C@]3(C=C(C)Cn4c(=O)n(-c5ccccc5)c(=O)n43)N(C(=O)OCc3ccccc3)C2=NC(=O)c2ccccc2)c(OC)c1 returned hgDAF12 agonist inactive, ssDAF-12 act inactive, SMARCA2 act 8.6, DAX1 inh-2 inactive, hcDAF12 agonist inactive, SMARCA2 conf inactive and GAL4-VP16 Luc inactive.
Screening CC(=O)c1c(C)[nH]c(C(=O)OCC(=O)N2CCc3ccccc3C2)c1C returned DAX1 inh-1 inactive, hgDAF12 agonist inactive, ssDAF-12 act inactive, SMARCA2 act inactive, DAX1 inh-2 inactive and hcDAF12 agonist inactive.
`N#C/C(=N\Nc1ccc([N+](=O)[O-])cc1)C(=N)N1CCOCC1` gave DAX1 inh-1 inactive, hgDAF12 agonist inactive, ssDAF-12 act inactive, SMARCA2 act inactive, DAX1 inh-2 inactive and hcDAF12 agonist inactive.
For C/C(=N/NC(=O)c1ccco1)c1cccnc1 the results were DAX1 inh-1 inactive, hgDAF12 agonist inactive, ssDAF-12 act inactive, SMARCA2 act 8.3, DAX1 inh-2 inactive, hcDAF12 agonist inactive, SMARCA2 conf inactive and GAL4-VP16 Luc inactive.

From PubChem
